Reference: PubChem BioAssay (NCI)
Compounds without any hit were thinned out: in the full panel of roughly 83,000, 20% have a hit.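 For each line, cells grew in 96-well plates with the test compound present at a single concentration for 48 hours.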 Calls of active or inactive are those of the source. How the source made its calls: active means growth percent below 10; inactive means the rest.

Legend:
Assay in all cases: NCI-60 one-dose screen, 48 h (100 = growth as untreated, 0 = no growth, -100 = all killed)
Conditions in all cases: 10 µM unless noted
[1] = tested on: NCI-H23 lung
[2] = tested on: NCI-H226 lung
[3] = tested on: NCI-H322M lung
[4] = tested on: HOP-62 NSCLC
[5] = tested on: NCI-H460 lung
[6] = tested on: HOP-92 NSCLC
[7] = tested on: NCI-H522 lung
[8] = tested on: A549/ATCC NSCLC
[9] = tested on: 786-0 renal
[10] = tested on: COLO 205 colon

Measured: growth

C=C1C(=O)O[C@H]2[C@H]1CC/C(CNC(=O)CCc1ccc(OC)cc1)=C\CC[C@@]1(C)O[C@@H]21
inactive: [1] 85.3% | [2] 89.9% | [3] 91.4% | [4] 83.6% | [5] 90.4% | [6] 19.8% | [7] 20.2% | [8] 81.7% | [9] 34% | [10] 15.1%

O=C1c2ccc3c4c(ccc(c24)C(=O)N1CCCNCc1ccccc1F)C(=O)N(CCCNCc1ccccc1F)C3=O
active: [1] -53% | [2] -51.9% | [3] -83.5% | [4] -29.7% | [5] -55.2% | [6] -14.2% | [7] -92.5% | [8] -91.2% | [9] -40.1% | [10] -46%

N/C(=N\C(N)=N\c1nc2ccccc2s1)c1cnccn1
inactive: [1] 19.8% | [2] 22.5% | [3] 25.1% | [4] 40.2% | [5] 11.8% | [6] 47% | [7] 22.4% | [8] 21.1% | [9] 23.4% | [10] 16.2%

Cc1cccc(-c2cn3ccnc3c(-c3ccc4ncn(Cc5ccccc5)c4c3)n2)c1
inactive: [1] 90.9% | [2] 98.8% | [3] 101% | [4] 90.3% | [5] 89.9% | [6] 71.3% | [7] 71.6% | [8] 85.1% | [9] 78.6% | [10] 88.6%

CC(Sc1nc2ccccc2c(=O)n1CCc1ccc(S(N)(=O)=O)cc1)C(=O)Nc1ccc(Cl)cc1 (stereo not given)
inactive: [1] 79.5% | [2] 76.6% | [3] 73.4% | [4] 84.4% | [5] 94.7% | [6] 107% | [7] 56.3% | [8] 69.6% | [9] 80.2% | [10] 106%

CCN(CC)c1ccc(/C=N/NC(=O)CSc2nc3ccccc3c(=O)n2Cc2ccc(S(N)(=O)=O)cc2)c(O)c1
active: [5] 6.78% | [7] -26.1% | [10] -2.18%
inactive: [1] 39.6% | [2] 31.1% | [3] 27.1% | [4] 21.2% | [6] 58.4% | [8] 29% | [9] 32.6%

Cc1ccc(/C=C(/C#N)n2nnc3cccc(F)c32)cc1
active: [1] 4.73% | [5] -34.8% | [6] -6.05% | [9] 1.78% | [10] -19.5%
inactive: [2] 23% | [3] 16.3% | [4] 21.8% | [7] 11.6% | [8] 11.5%

COc1ccccc1NC(=O)C1CC(c2ccc(F)cc2)=NO1 (stereo not given)
inactive: [1] 100% | [2] 99.2% | [3] 102% | [4] 97.5% | [5] 98.5% | [6] 89.7% | [7] 92.6% | [8] 95.2% | [9] 101% | [10] 111%

O=C1c2cccc3c(-c4ccc5c(c4)ncn5C4CCCCC4)ccc(c23)C(=O)N1c1nc2ccccc2s1
inactive: [1] 86.4% | [2] 84.1% | [3] 91.7% | [4] 82% | [5] 94.8% | [6] 76% | [7] 78.2% | [8] 100% | [9] 93% | [10] 89.8%

COc1cc(NC(=O)CSc2nc3ccc(C)cc3c(=O)n2Cc2ccccc2)cc(OC)c1OC
active: [6] 0.585%
inactive: [1] 74.2% | [2] 24.7% | [3] 63.4% | [4] 45.5% | [5] 57.3% | [7] 31.9% | [8] 66.6% | [9] 43.3% | [10] 88.6%

COC(=O)/C=C1\S/C(=N\NC(=O)c2cc3ccc2/C=C\c2ccc(cc2)/C=C\3)N(c2ccccc2)C1=O
inactive: [1] 40.4% | [2] 73.8% | [3] 68.5% | [5] 60.7% | [6] 75.3% | [7] 41.5% | [8] 69.1% | [10] 47.7%
active: [4] 3% | [9] -0.285%

Cc1cccc(NC(=O)Nc2ccc(-c3ccc4c(c3)NC(=O)/C4=C\c3ccc[nH]3)cc2)c1
inactive: [1] 61.6% | [2] 85.5% | [3] 89.8% | [4] 89.8% | [5] 26.3% | [6] 127% | [7] 85.3% | [8] 83.6% | [9] 103% | [10] 96.3%

c1ccc2cc(Cn3c(-c4cccc5ccccc45)[n+](Cc4ccc5ccccc5c4)c4c5ccccc5c5ccccc5c43)ccc2c1
active: [1] -60.8% | [2] -66% | [3] -25% | [4] -85.1% | [5] -71.7% | [6] -52.3% | [7] -64.2% | [8] -71.7% | [9] -70% | [10] -84.9%

O=C(CCN1CCCC1)Nc1ccc2c(Nc3ccc(F)cc3)c3ccccc3nc2c1
active: [1] -12.8% | [3] -14.6% | [4] -12.5% | [5] -66.4% | [6] 4.17% | [7] -22.6% | [8] -21.8% | [9] -35.9% | [10] -33.2%
inactive: [2] 42.7%

Cn1nc(CC#N)c2c(=N)n(N)cnc21
inactive: [1] 104% | [2] 108% | [3] 118% | [4] 101% | [5] 102% | [6] 98.8% | [7] 110% | [8] 113% | [9] 123% | [10] 105%

Clc1ccc(-c2ccc(CNCC3CCNCC3)o2)c(-c2ccccc2)c1
active: [1] -39.8% | [2] -12.1% | [3] -25.7% | [4] -78.3% | [5] -86.7% | [6] -39.3% | [7] -70.7% | [8] -79.5% | [9] -90.2% | [10] -76.3%

COc1ccc(C(=O)c2cc(C)c(OC)c(C)c2)c(OC)c1N(C(=O)CCl)C(=O)CCl
inactive: [1] 20.8% | [3] 36.2% | [8] 13.4% | [9] 13.2%
active: [2] 7.88% | [4] 9.36% | [5] 1.32% | [6] 7.45% | [7] 6.33% | [10] -39.4%

O=C(/C=C/c1c(-c2ccc(Cl)cc2)nn(-c2ccccc2)c1C(F)(F)F)c1ccc(Cl)cc1
inactive: [1] 80.8% | [2] 101% | [3] 93.3% | [4] 90.9% | [5] 82.3% | [6] 65.1% | [7] 78.9% | [8] 81.3% | [9] 95.9% | [10] 110%

N#Cc1cc(-c2nc3ccccc3s2)c(=O)n(NS(=O)(=O)c2ccccc2)c1N
inactive: [1] 102% | [2] 85.7% | [3] 108% | [4] 90.1% | [5] 106% | [6] 104% | [7] 94.2% | [8] 117% | [9] 106% | [10] 122%

O=S(=O)(NCCNc1nccc(-c2c(-c3cccc(F)c3)nc3sccn23)n1)c1ccc(Br)cc1
inactive: [1] 72.6% | [2] 41.2% | [3] 61% | [4] 83.3% | [5] 27.8% | [6] 76.7% | [7] 62.6% | [8] 34.1% | [9] 50.6% | [10] 36.4%

COC(=O)CNC(=O)[C@]12CCC(C)(C)C[C@H]1C1=CC[C@@H]3[C@@]4(C)Cc5c([nH]c6ccccc56)C(C)(C)[C@@H]4CC[C@@]3(C)[C@]1(C)CC2
inactive: [1] 92.9% | [2] 83.5% | [3] 91.6% | [4] 87.8% | [5] 87.7% | [6] 101% | [7] 80.5% | [8] 50.4% | [9] 91.6% | [10] 87%

COc1cc2c(c(OC)c1OC)CCC(c1cccc(NC(=O)c3cccc(Br)c3)c1)O2 (stereo not given)
inactive: [1] 95.1% | [2] 93.7% | [3] 98.5% | [4] 99.8% | [5] 100% | [6] 94% | [7] 81% | [8] 81.2% | [9] 93.7% | [10] 98.3%

Nc1n[nH]c2cccc(C#Cc3cccc(C(=O)Nc4cc(CN5CCOCC5)cc(C(F)(F)F)c4)c3)c12
inactive: [1] 38.4% | [2] 26.7% | [3] 62.1% | [4] 38.7% | [5] 26.6% | [7] 39.3% | [8] 42.4% | [9] 63.8% | [10] 14.6%
active: [6] -7.48%

Cn1cc(CC2CC(=O)N(c3ccccc3)C2=O)sc1=NC(=O)c1ccccc1 (stereo not given)
inactive: [1] 95.8% | [2] 97.5% | [3] 92.5% | [4] 92.9% | [5] 106% | [6] 85.1% | [7] 92.8% | [8] 101% | [9] 94.4% | [10] 111%

C#CCNC(=O)c1cccc2c1cc(C)n2-c1nc2c(c(NCc3ccccc3)n1)CCCC2
active: [1] -42.8% | [2] -67.1% | [3] -4.53% | [4] -6.14% | [5] -30.8% | [6] -61% | [7] -25.8% | [8] -29.5% | [9] -48.4% | [10] -46.4%

O=C(Cn1c[n+](CC(=O)c2ccc(-c3ccccc3)cc2)c2ccccc21)Nc1cccc2cccnc12
inactive: [1] 23.8% | [2] 50.4% | [3] 77.2% | [4] 43.2% | [5] 28.7% | [8] 59.9% | [9] 44.4%
active: [6] -4.57% | [7] 2.6% | [10] -61.8%
